The record followed here is PubChem BioAssay AID504433 (National Center for Advancing Translational Sciences (NCATS), 2011).

The assay is described as follows: Secondary Assay for lipid storage modulators: Cytotoxcity for probe SAR round 2. To be noted: Drosophila S3 cells viability, CellTiter-Glo ATP luminescence, 24 h; series mostly up to 46.1 µM. The source says:
NIH Molecular Libraries Probe Production Centers Network [MLPCN] NIH Chemical Genomics Center [NCGC] MLPCN Grant: 1 R03 MH085686-01 Assay Submitter (PI): Beller, Mathias; Max-Planck-Institut fur Biophysikalische Chemie, Germany. NCGC Assay Overview: Storing lipids as a reservoir for energy or the anabolism of elementary metabolites is a common feature of probably all cells and is conserved from bacteria to humans. The universal cellular lipid storage organelle is the so-called lipid storage droplet (LD). Although ubiquitous, LDs share a simple structure composed of a hydrophobic core that harbors the storage lipids, which is shielded by a droplet-specific phospholipid monolayer to which proteins are attached. The current model of LD biogenesis involves an incorporation of the lipid core into the membrane leaflets of the endoplasmic reticulum (ER) followed by a subsequent budding-like maturation of a LD, which ultimately pinches off. Once released, LD volume can increase by localized lipogenesis or fusion of existing droplet. Storage lipids are re-mobilized enzymatically by lipase activity. […]
Assay Protocol Summary: Cytotoxcity assay was performed with embryonic Drosophila S3 cells (Bloomington Drosophila Genomics Resource Center [DGRC]). […] Luminescence was detected on the Perkin Elmer ViewLux.
For orientation: ATP-based viability assays read luminescence as a measure of living cells.

Molecules are shown by their SMILES. Results filed as inconclusive are left out. Calls of active or inactive are those of the source. Calls come from the whole dose curve; as a rule, active = well fitted inhibition curve with a large enough effect; inconclusive = small, poorly fitted or top-dose-only effect; inactive = flat fitted curve, though single readings scatter.

As for `CCC/C=C/C/C=C/C=C/C=N/NN=O`, the compound was called inactive.
